Assay outcomes: PubChem, National Center for Advancing Translational Sciences (NCATS)
FMDV inh = High Throughput Screening for Foot and Mouth Disease Virus Antivirals; AID 1159524, 2015; FMDV antiviral cell-based qHTS; Potency, µM (series often up to 57.9 µM), actives largely listed as inhibitors; hit rate 1.2% among 410,000; calls by dose curve; tested in HEK293T cells; note: read-out not given here; nearly all actives have a fitted effect of over 45% in size
MARV entry inh = qHTS for inhibitors of binding or entry into cells for Marburg Virus; Marburg virus pseudotyped entry inhibition, cell reporter; Potency, µM (highest dose often 37.8 µM), actives largely listed as inhibitors; hit rate 1.8% among 300,000; AID 540276, 2011; calls by dose curve; tested in HEK293 cells
Vaccinia mCherry = qHTS for Stage-Specific Inhibitors of Vaccinia Orthopoxvirus: mCherry Reporter Primary qHTS; Vaccinia virus mCherry reporter infection, fluorescence; Potency, µM (highest dose often 36.5 µM), usual class: inhibitors; hit rate 0.63% among 310,000; calls by dose curve; tested in A549 cells; note: nearly all actives have a fitted effect of over 35% in size
VACV Venus inh = qHTS for Stage-Specific Inhibitors of Vaccinia Orthopoxvirus: Venus Reporter Primary qHTS; hit rate 0.46% among 330,000; Vaccinia virus Venus reporter expression, fluorescence; Potency, µM (series often up to 36.5 µM), actives largely listed as inhibitors; calls by dose curve; tested in A549 cells; note: nearly all actives have a fitted effect of over 30% in size
HCMV antiviral = qHTS Assay for inhibitors of the human cytomegalovirus (HCMV). AID 1259415, 2018. hit rate 4.5% among 410,000. HFF cells, HCMV-luciferase reporter, 72 h; active compounds read low. activity change, negative = inhibition, % at 57.5 µM; in the data active = activity change below about -60%; inconclusive = no clear call, values can overlap the other calls; inactive = above about -39%
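Steps: HFFs plated, 16 h 37C; compounds added; HCMV-luciferase added to MOI 1 PFU/cell; 72 h 37C; OneGlo reagent, 5 min room temperature; luminescence read, normalized to controls.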
Lassa entry inh = qHTS for Inhibitors of binding or entry into cells for Lassa Virus; Potency, µM (highest dose often 37.9 µM), most hits filed as inhibitors; Lassa virus pseudotype entry inhibition, cell reporter; hit rate 1.2% among 300,000; calls by dose curve; tested in HEK293 cells; note: nearly all actives have a fitted effect of over 50% in size
Of the large screens only hits and unclear results are named; the others gave an inactive call. Hits are enriched below; roughly 6.5% of the tested compounds scored in any of these assays.

O=C1NC(=O)C(=Cc2ccc(-c3cc(Cl)ccc3[N+](=O)[O-])o2)C(=O)N1	FMDV inh 20µM, MARV entry inh inconclusive, Vaccinia mCherry inconclusive
COc1ccccc1CNc1nc(NC(C)C)nc2cc(-c3ccccc3)sc12	Vaccinia mCherry inconclusive, VACV Venus inh inconclusive (no result: MARV entry inh, Lassa entry inh)
O=[N+]([O-])c1ccc(O)c([N+](=O)[O-])c1	FMDV inh inconclusive, VACV Venus inh inconclusive, HCMV antiviral inconclusive (no result: MARV entry inh, Lassa entry inh)
Brc1c(-c2ccccc2)nc2n1Cc1ccccc1-2	MARV entry inh inconclusive, HCMV antiviral -84, Lassa entry inh inconclusive
CN(C(=O)COC(=O)c1ccc2c(c1)OCCO2)c1ccccc1	MARV entry inh inconclusive, HCMV antiviral -69.4
COc1ccc(C2=Nc3ccccc3N(C(=O)c3ccc4ncccc4c3)C2C(=O)NC2CCCC2)cc1 (stereo not given)	Vaccinia mCherry inconclusive, HCMV antiviral -77.7 (no result: MARV entry inh, Lassa entry inh)
Cc1nccn1CC(O)COc1ccc(Cl)cc1Cl (stereo not given)	FMDV inh 0.45µM
O=C(NCCC1=CCCCC1)c1ccc(Cl)c(S(=O)(=O)N2CCOCC2)c1	FMDV inh inconclusive, HCMV antiviral -66 (no result: Vaccinia mCherry, VACV Venus inh)
CC(=O)N1CCc2c(sc(NC(=O)C3CCCN3S(=O)(=O)c3cccs3)c2C(N)=O)C1 (stereo not given)	FMDV inh 28µM
C=CCNc1nnc(Sc2ncccc2[N+](=O)[O-])s1	Vaccinia mCherry 10µM, VACV Venus inh inconclusive, HCMV antiviral inconclusive
Cc1cc(NC(=O)NC(=O)c2ccccc2NC(=O)CN(C)C)ccc1Oc1ncc(Br)cn1	MARV entry inh inconclusive, Lassa entry inh inconclusive
O=C(CN1CCN(Cc2ccc(F)cc2)C1=O)NCc1ccccc1	none
Cc1c(Cl)sn(-c2ccc(Cl)cc2)c1=O	FMDV inh inconclusive, MARV entry inh inconclusive, Vaccinia mCherry inconclusive, VACV Venus inh inconclusive, HCMV antiviral -100.8, Lassa entry inh 9.2µM
Cc1cccc2nc(CNC(=O)CN3Cc4cc(Cl)ccc4OC(C)C3)cn12 (stereo not given)	none (no result: MARV entry inh, HCMV antiviral, Lassa entry inh)
CCOc1ccc(S(=O)(=O)NCC(c2ccc3c(c2)OCO3)N2CCN(C)CC2)cc1 (stereo not given)	MARV entry inh 7.9µM, Lassa entry inh inconclusive
CCOc1ccc(Br)cc1CNCCN1CCOCC1	MARV entry inh inconclusive
Cc1ccc(-n2ncc3c(N4CCCCCC4)ncnc32)cc1C	FMDV inh 56µM, HCMV antiviral -98 (no result: MARV entry inh)
CCC(CC)C1C(C#N)=C(N)Oc2n[nH]c(C)c21 (stereo not given)	FMDV inh 35µM, MARV entry inh inconclusive
Cc1ccc(-c2c(C)n3c4c(=O)n(C)c(=O)n(C)c4nc3n2-c2cccc(O)c2)cc1	Lassa entry inh inconclusive
O=C(c1cccc(Cl)c1)C1CCCN(Cc2cccc3cnccc23)C1 (stereo not given)	FMDV inh inconclusive, MARV entry inh inconclusive, HCMV antiviral -71
C=CCN1C[C@H](C)N([C@H](c2ccc(C(=O)N(CC)CC)cc2)c2cccc(O)c2)C[C@H]1C	none (no result: MARV entry inh, Vaccinia mCherry, VACV Venus inh, HCMV antiviral, Lassa entry inh)
Cc1ccccc1/C=N/NC(=O)Cc1ccc(Cl)cc1	none
CCn1nc(C)cc1C(=O)NCCN1Cc2ccccc2OC(c2ccccc2F)C1 (stereo not given)	FMDV inh inconclusive (no result: MARV entry inh, HCMV antiviral, Lassa entry inh)
CCc1cc(C(=O)NC2CCCc3c2cnn3-c2ccc(F)cc2F)no1 (stereo not given)	FMDV inh inconclusive, Vaccinia mCherry inconclusive, HCMV antiviral -71.3 (no result: MARV entry inh, Lassa entry inh)
CCOC(=O)C1=C(CN(CC)Cc2ccccc2)NC(=O)NC1c1ccc(OC(C)C)cc1 (stereo not given)	FMDV inh inconclusive, MARV entry inh inconclusive, HCMV antiviral inconclusive, Lassa entry inh inconclusive
CCOc1ccc(OCC(=O)Nc2ccccc2N2CCCC2)cc1	FMDV inh inconclusive, Lassa entry inh inconclusive
Cn1nnnc1Sc1ncnc2scc(-c3ccc4c(c3)OCO4)c12	HCMV antiviral -86.1 (no result: MARV entry inh, Vaccinia mCherry, VACV Venus inh, Lassa entry inh)
Cn1cnc(S(=O)(=O)N2CCC[C@@H]2c2noc3ccccc23)c1	none (no result: FMDV inh, MARV entry inh, Vaccinia mCherry, VACV Venus inh, Lassa entry inh)
